For 40 compounds, growth inhibition results are on record in PubChem BioAssay (NCI).

About 79,000 compounds went through this panel and 15% of them were active in at least one assay; those are over-represented in the sample as a whole. Values without a mark were called inactive. Calls of active or inactive are those of the source. No stated cut-off is given here; in the data, active means growth inhibition above about 70%; inactive means the rest.

The first assay in a line: NCI Yeast Anticancer Drug Screen. Data for the rad50 strain (AID 155).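 Further: 0% = growth of vehicle-only cultures of the same strain.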 The following applies: S. cerevisiae rad50 strain growth inhibition; at 50.0 µM; stronger effect = higher value. The procedure, abridged: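 Yeast carrying a defined DNA repair defect were exposed to test compounds, and growth was compared with vehicle-treated controls to give percent inhibition.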
Regarding `O=S(=O)(N=S(CCCl)CCCl)c1ccccc1`, the growth inhibition was 8.3%. Regarding `Cc1ccc2nc(CCl)[nH]c2c1`, the growth inhibition is 31.6%.

As for `CCOC(=O)C(Cc1c[nH]c2ccccc12)NC(=O)/C=C/N(CCCl)CCCl` (stereo not drawn), the growth inhibition is 9.25%.

With `O=c1c2cc(Br)cc(Br)c2nc(CCCl)n1-c1ccc(O)c([N+](=O)[O-])c1`, the growth inhibition is -2%. As to `O=C(O)CCCC(=O)CCCC(=O)O.[Pb]`, the growth inhibition was -20%.

On to `CC(C)=NNC1=NC(C)(C)P(=O)(N2CCCC2C(=O)O)S1` (stereo not drawn), for which the growth inhibition is 0.8%. With `O=C(NN=C1CCN(Cc2ccccc2)CC1)C(O)(c1ccccc1)c1ccccc1`, the growth inhibition was -13.6%. For the compound `CC1=C(C)C(=O)O[C@@H]([C@](C)(O)[C@]2(O)CC[C@@]3(O)[C@@H]4C[C@H]5O[C@]56[C@@H](O)C=CC(=O)[C@]6(C)[C@H]4CC[C@]23C)C1`, the growth inhibition is 14.9%. As for `CN1C2CCC1CC(OC(=O)c1cccc(O)c1)C2` (stereo not drawn), the growth inhibition was 30.9%. With `COC(=O)CP(=O)(OC)OCC(F)(F)F` (stereo not drawn), the growth inhibition is -32.8%. `CCC1(/C=C/C(C)C)C(=O)NC(=S)NC1=O`: the growth inhibition was -0.75%. The same measure, in the same setting: for `CCC(CN)c1ccccc1` (stereo not drawn) the value was 13.6%; for `C=CCOCC1CO1` (stereo not drawn), 9.1%.

Regarding `O=N[O-].O=N[O-].[Co].[NH-]CC[N-]CCO.[NH-]CC[N-]CCO`, the growth inhibition is 37.6%.

For the compound `c1ccc(NC2CCN(C3(c4ccccc4)CCCCC3)CC2)cc1`, the growth inhibition is -17.9%. On the same count and under the same terms, as for `COC(=O)C1=C(O)C(C(=O)OC)C2/C(=[N+](/[O-])O)c3c(cc([N+](=O)[O-])cc3[N+](=O)[O-])C1C2[N+](=O)[O-]` (stereo not drawn), the figure is 75.8% (active); as for `CCOP(=O)(/C=C/c1cc(OC)ccc1OC)OCC`, -0.05%; as for `[C-]#[O+].[C-]#[O+].[C-]#[O+].[C-]#[O+].[Cr].c1ccc(P(CCP(CCP(c2ccccc2)c2ccccc2)c2ccccc2)CCP(c2ccccc2)c2ccccc2)cc1` (stereo not drawn), 20.7%. In the case of `[I][Hg][CH]1CCC2CCCC1O2` (stereo not drawn), the growth inhibition is 99.7% (active). As for `COc1ccccc1[As](=O)(O)c1ccccc1`, the growth inhibition is -6.45%. Take `COc1ccc(C(C)(C)CC(C)(C)C)cc1`: the growth inhibition was 39%. `O=C1CN2CCC1CC2`: the growth inhibition was 10.3%. As to `CCCC(NC(=O)CCl)C(=O)O` (stereo not drawn), the growth inhibition is -13.1%.

A short description of a further assay: NCI Yeast Anticancer Drug Screen. Data for the mec2-1 strain (AID 157). The following applies: S. cerevisiae mec2-1 strain, at 50.0 µM, stronger effect = higher value. The procedure, abridged:
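Using mec2-1 yeast: add compound, measure growth, express inhibition versus vehicle-treated cultures.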
For `CCP(=S)(CC)P(=S)(CC)CC`, the growth inhibition was -21.4%. Regarding `Cc1cccc(C)c1NC(N)=S`, the growth inhibition is 6.15%.

For the compound `Nc1ccc(C(=O)O)cc1[As](O)O`, the growth inhibition is -4.05%. On to `FC(F)(F)c1cccc(NC2=NCCS2)c1`, for which the growth inhibition is -46.1%. In the case of `CC(C)C1C=Cc2ccccc21` (stereo not drawn), the growth inhibition is 1.85%. On to `CCOP(=O)(CC(N)=O)OCC`, for which the growth inhibition is 9.8%. With `O=c1[nH]cnc2c1ncn2-c1ccc(N(CCCl)CCCl)cc1`, the growth inhibition is 12.7%. The same measure, in the same setting: as for `CCN1C(=O)NC(=O)C(C)(N2CCCCC2)C1=O` (stereo not drawn), the figure is 5.3%; as for `C1CN1[PH+](N1CC1)N1CC1.[C-]#[O+].[C-]#[O+].[C-]#[O+].[C-]#[O+].[C-]#[O+].[W]`, -3.85%; as for `O=C(NCC(O)CO)c1cc(N(CCCl)CCCl)c([N+](=O)[O-])cc1[N+](=O)[O-]` (stereo not drawn), -35.9%.

Turning to `CCCCCCNP(=O)(OCC)OCC`, the growth inhibition was -36.9%. The same measure, in the same setting: as for `CCC1(CCC(C)C)C(=O)NC(=O)N(c2ccccc2)C1=O` (stereo not drawn), the figure is -1.5%; as for `O=N[O-].O=N[O-].[NH2-].[NH2-].[NH2-].[NH2-].[Ni]`, 7%; as for `Oc1cccc(/C=N\NC(=S)NC2CN3CCC2CC3)c1` (stereo not drawn), -5.9%.

On to `CCN1/C(=C/C=C2\CCC(/C=C/c3sc4ccc(Cl)cc4[n+]3CC)=C2N(c2ccccc2)c2ccccc2)Sc2ccc(Cl)cc21`, for which the growth inhibition is 32.2%. On the same count and under the same terms, for `COC(=O)C(Cl)Cl` the value was -17.1%; for `CO[C@@]12[C@@H]3N[C@@H]3CN1C1=C(C(=O)C(NCCC#N)=C(C)C1=O)[C@@H]2COC(N)=O`, 13.2%; for `O=S(=O)(N=S(CCCl)CCCl)c1ccccc1`, 11.3%. In the case of `Cc1ccc2nc(CCl)[nH]c2c1`, the growth inhibition is -5.65%. Regarding `CCOC(=O)C(Cc1c[nH]c2ccccc12)NC(=O)/C=C/N(CCCl)CCCl` (stereo not drawn), the growth inhibition is 9.95%. The same measure, in the same setting: as for `O=c1c2cc(Br)cc(Br)c2nc(CCCl)n1-c1ccc(O)c([N+](=O)[O-])c1`, the figure is 15.8%; as for `O=C(O)CCCC(=O)CCCC(=O)O.[Pb]`, -27.3%; as for `CC(C)=NNC1=NC(C)(C)P(=O)(N2CCCC2C(=O)O)S1` (stereo not drawn), -12.4%. In the case of `O=C(NN=C1CCN(Cc2ccccc2)CC1)C(O)(c1ccccc1)c1ccccc1`, the growth inhibition was -5.5%. For `CC1=C(C)C(=O)O[C@@H]([C@](C)(O)[C@]2(O)CC[C@@]3(O)[C@@H]4C[C@H]5O[C@]56[C@@H](O)C=CC(=O)[C@]6(C)[C@H]4CC[C@]23C)C1`, the growth inhibition is 24.9%. On the same count and under the same terms, as for `CN1C2CCC1CC(OC(=O)c1cccc(O)c1)C2` (stereo not drawn), the figure is 0.55%; as for `COC(=O)CP(=O)(OC)OCC(F)(F)F` (stereo not drawn), -14.4%. As to `CCC1(/C=C/C(C)C)C(=O)NC(=S)NC1=O`, the growth inhibition was 4.55%. For `CCC(CN)c1ccccc1` (stereo not drawn), the growth inhibition was -0.85%. Turning to `C=CCOCC1CO1` (stereo not drawn), the growth inhibition is -5.1%. For the compound `O=N[O-].O=N[O-].[Co].[NH-]CC[N-]CCO.[NH-]CC[N-]CCO`, the growth inhibition was -0.7%. `c1ccc(NC2CCN(C3(c4ccccc4)CCCCC3)CC2)cc1`: the growth inhibition was -6.8%. Same read-out and setting: for `COC(=O)C1=C(O)C(C(=O)OC)C2/C(=[N+](/[O-])O)c3c(cc([N+](=O)[O-])cc3[N+](=O)[O-])C1C2[N+](=O)[O-]` (stereo not drawn) the value was 81% (active); for `CCOP(=O)(/C=C/c1cc(OC)ccc1OC)OCC`, -12.8%. Consider `[C-]#[O+].[C-]#[O+].[C-]#[O+].[C-]#[O+].[Cr].c1ccc(P(CCP(CCP(c2ccccc2)c2ccccc2)c2ccccc2)CCP(c2ccccc2)c2ccccc2)cc1` (stereo not drawn), for which the growth inhibition is 23.2%. As to `[I][Hg][CH]1CCC2CCCC1O2` (stereo not drawn), the growth inhibition is 99.6% (active). Consider `COc1ccccc1[As](=O)(O)c1ccccc1`, for which the growth inhibition is -0.85%.

On to `COc1ccc(C(C)(C)CC(C)(C)C)cc1`, for which the growth inhibition is 2.55%. As to `O=C1CN2CCC1CC2`, the growth inhibition was -47%.

As to `CCCC(NC(=O)CCl)C(=O)O` (stereo not drawn), the growth inhibition was -18.1%.
